Test results published in the supplement of paper PMC4166925.
± gives the standard deviation of the averaged measurements. Over roughly 33,000 sequences, “E-score (dimensionless, -0.5 to 0.5)” has its median near -0.049; the highest 2% begin near 0.37. For the sample, the highest values were picked, then their nearest neighbours and some sequences at random.

The sequences below were run on T1, PmTbr T-box DNA-binding domain (GST fusion) (assay: PBM E-score of 8-mer (E-score (dimensionless, -0.5 to 0.5)); Tbr is Tbrain of the sea star Patiria miniata (Pm) or the sea urchin Strongylocentrotus purpuratus (Sp); higher = stronger binding preference). Conditions: the construct has about 5 more residues each side.
T1 sequence: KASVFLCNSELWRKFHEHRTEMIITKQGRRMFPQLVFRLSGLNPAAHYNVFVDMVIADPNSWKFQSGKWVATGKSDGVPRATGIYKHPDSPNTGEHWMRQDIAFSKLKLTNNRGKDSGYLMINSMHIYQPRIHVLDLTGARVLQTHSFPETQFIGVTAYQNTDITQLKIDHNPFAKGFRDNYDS
Experimental: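 Universal protein-binding microarray (Agilent AMADID 016060, 60-bp probes with a 35-bp variable region) incubated with 200 nM GST-fused Patiria miniata Tbr T-box DNA-binding domain (residues 272-466) in PBS pH 7.5. Scored for every ungapped 8-mer (given with its reverse complement) by the Universal PBM Analysis Suite as E-score (modified Wilcoxon-Mann-Whitney enrichment, range -0.5 to 0.5; >0.45 counts as bound) and Z-score of median probe intensity. Two replicate arrays (datasets 1 and 2).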

Sequence | PBM E-score of 8-mer
GGGGTGAC | 0.3431 ± 0.0017
AACCTACG | -0.21 ± 0.0028
CAGCGCTG | 0.0573 ± 0.064
CTGGGACA | -0.223 ± 0.073
AGCCAGAG | -0.0902 ± 0.046
CCTGTGAA | 0.306 ± 0.0045
CTCCCAAC | -0.0412 ± 0.0027
CGAGGTCA | 0.0395 ± 0.11
CCAGGTAC | -0.105 ± 0.1
GCTCTATA | -0.25 ± 0.048
ACTACCTC | -0.248 ± 0.022
GCATGTAA | -0.124 ± 0.0041
ACAGCTCA | 0.237 ± 0.0098
AGGGTATG | -0.218 ± 0.032
ACCCATAT | 0.0957 ± 0.013
CGTCACAG | 0.243 ± 0.014
AGCCGACA | 0.165 ± 0.007
GGGCCAAA | -0.228 ± 0.029
CCCCAGAG | -0.096 ± 0.018
GCTTGTCA | 0.0851 ± 0.047
ATCACTTA | 0.194 ± 0.042
GCTCCTGA | -0.206 ± 0.08
ACAACTGA | 0.172 ± 0.019
ATCAACGG | -0.182 ± 0.042
CGAAGATC | -0.07 ± 0.0097

Sequence | PBM E-score of 8-mer
CCCCTAAG | -0.0688 ± 0.042
GGCGTGAC | 0.386 ± 0.017
ATATGTCG | 0.134 ± 0.029
ACAGCGCA | -0.0538 ± 0.03
AACATTTG | 0.0235 ± 0.04
ACCTCAAC | -0.0545 ± 0.07
TACCTATA | -0.137 ± 0.041
GTGTTGAA | 0.4 ± 0.013
AAGTGACG | 0.4043 ± 0.003
AGTGACAG | 0.357 ± 0.0084
AAAGTGAT | 0.299 ± 0.012
GTGTCATA | 0.4057 ± 0.0013
CTCACATA | 0.0666 ± 0.017
AATCGCGA | 0.3771 ± 0.0028
CCCCCAGA | -0.116 ± 0.043
CGTGTTAC | 0.349 ± 0.015
AATGCGCA | -0.0568 ± 0.095
CCTGTCAC | 0.3665 ± 0.0036
ACTCTTAG | -0.0903 ± 0.065
ACACTGTG | 0.227 ± 0.0059
CGGTGACA | 0.333 ± 0.0054
CTAATAGC | 0.0155 ± 0.017
AACCAGCA | -0.18 ± 0.047
AAAAGGTC | -0.0764 ± 0.033
ACCACCCG | 0.189 ± 0.017

Sequence | PBM E-score of 8-mer
TGGCACCA | 0.377 ± 0.0055
AACGAGTC | -0.154 ± 0.018
CGGTGTTA | 0.37 ± 0.0083
GGGTGGTA | 0.121 ± 0.07
CATTCACC | -0.0785 ± 0.054
GGCTTCAA | -0.121 ± 0.014
TAGTGATA | 0.245 ± 0.035
ACAACACG | 0.251 ± 0.017
AAGTGTGG | 0.3837 ± 0.00044
GCAGGGTA | -0.0138 ± 0.034
AAGCGCGA | 0.375 ± 0.017
AGATGCTG | -0.149 ± 0.035
ATGGGCCA | -0.105 ± 0.04
AATCTCAT | -0.0261 ± 0.042
CGGTGTAG | 0.134 ± 0.1
CAAGGTGA | 0.406 ± 0.0091
GGAAGCAC | -0.23 ± 0.015
CTTCGCGA | 0.277 ± 0.011
CGTGACGA | 0.331 ± 0.031
GCACACTA | 0.102 ± 0.027
GACAGGAA | 0.08894 ± 0.00038
TGCGCTAA | 0.247 ± 0.036
CGAAAGCC | -0.0801 ± 0.046
AGCTTAGC | -0.0359 ± 0.0015
CAAATTCG | 0.0471 ± 0.029

Sequence | PBM E-score of 8-mer
CCGAGGGA | -0.236 ± 0.0027
AGTCACAT | 0.11 ± 0.058
CGAACACC | 0.3416 ± 0.0028
CACACCCG | 0.426 ± 0.019
AGGCGACA | 0.3974 ± 0.0038
ACGGTGAT | 0.202 ± 0.0041
CTTTCGGA | -0.0447 ± 0.021
GCGCAGAA | -0.0316 ± 0.067
CACTTGCG | 0.376 ± 0.019
AGTGCGGA | 0.265 ± 0.0086
ATCACACA | 0.418 ± 0.01
GCAAAGGA | -0.229 ± 0.021
GACACAGC | 0.1102 ± 0.00023
ACAGGTCC | 0.0798 ± 0.068
GCCATTCA | 0.104 ± 0.018
CACCTCAA | 0.395 ± 0.022
GGGTGAAA | 0.0558 ± 0.043
ATGCGAGA | 0.144 ± 0.02
ACCGCAGA | -0.332 ± 0.019
ACTCGCAT | -0.0149 ± 0.006
ACTCAGAC | 0.0474 ± 0.069
CAGGTGTA | 0.3628 ± 0.0011
ACACCCCG | 0.397 ± 0.029
CCGTGTTA | 0.24 ± 0.041
CTTCGCAC | 0.454 ± 0.019

Sequence | PBM E-score of 8-mer
CGGGGCAA | -0.147 ± 0.097
AATGACGG | -0.0819 ± 0.0024
CACATCAG | 0.162 ± 0.035
ATCACAAA | 0.0643 ± 0.013
GAGTGTAA | 0.169 ± 0.061
AAAGGTAA | -0.21 ± 0.041
GCAATTCA | 0.0777 ± 0.042
GTGTTAAA | 0.429 ± 0.021
AGCAACAA | 0.0934 ± 0.021
ACACTGAC | 0.209 ± 0.018
ATGCCAGC | -0.0462 ± 0.0027
AGGCGTGA | 0.4805 ± 0.00059
CACACTCA | 0.3814 ± 0.0034
CGGTCAAC | -0.0198 ± 0.048
CTTGGAAA | -0.0932 ± 0.023
AACATGAT | -0.0409 ± 0.098
CGATCTTA | -0.0203 ± 0.061
GGGTGCTA | 0.4326 ± 0.0028
GCTTGGTA | -0.112 ± 0.032
ATAGGTGG | 0.26 ± 0.051
GAGTGCAA | 0.0826 ± 0.02
ATGTCGCA | 0.254 ± 0.049
TCGTTTCA | 0.145 ± 0.031
AAATGTGG | 0.0797 ± 0.052
AGGCGTTC | 0.0817 ± 0.053

Sequence | PBM E-score of 8-mer
CCTTTCGA | -0.06 ± 0.02
ACTTGGAA | -0.1519 ± 0.00037
GTCACATA | 0.263 ± 0.0064
GCTCCACA | -0.0189 ± 0.02
CTCGCAGA | 0.00155 ± 0.054
AACCTTTA | -0.0895 ± 0.057
AAGAGTGT | 0.289 ± 0.055
AGATAAAT | -0.223 ± 0.057
AAGGTGCA | 0.4 ± 0.011
AACACGGC | 0.162 ± 0.017
AACCTTTC | -0.105 ± 0.047
CCATAGGA | -0.0411 ± 0.059
GGACACCC | 0.242 ± 0.037
AAACACCG | 0.143 ± 0.013
AGATGTGC | 0.163 ± 0.018
GAGACAGC | 0.0107 ± 0.051
ACCTTCCA | 0.0703 ± 0.049
GGTCGACC | -0.253 ± 0.033
AACTGAGT | -0.0725 ± 0.037
CCTGGAAA | -0.133 ± 0.014
ATTCACCA | 0.0566 ± 0.052
CTAGGTAA | -0.173 ± 0.055
GACCTTGA | -0.166 ± 0.025
CACACCCC | 0.416 ± 0.013
CGTGCGCA | 0.0827 ± 0.019

Sequence | PBM E-score of 8-mer
AACACATG | 0.317 ± 0.013
CCTTATGC | -0.139 ± 0.041
CAGTGCGA | 0.386 ± 0.019
ACTCACAC | 0.4612 ± 0.00083
CCAGCTGA | -0.0424 ± 0.022
ACGCAGTA | -0.0663 ± 0.018
AACGAGCC | -0.319 ± 0.096
GATAGGCA | -0.121 ± 0.014
GGCGAACA | 0.0467 ± 0.018
ACATTAGG | 0.0856 ± 0.037
CTACCAGA | -0.1381 ± 0.0011
CGCTACCA | 0.243 ± 0.024
CTTAACAA | 0.201 ± 0.041
GAGTGTTA | 0.385 ± 0.012
ACTGTCAT | 0.163 ± 0.037
AGTCCTAG | -0.0285 ± 0.042
AATAGACT | -0.175 ± 0.072
ACAAGTGG | 0.375 ± 0.017
AGCGGGTG | 0.308 ± 0.017
CGTCACCC | 0.373 ± 0.021
ACACTTAG | 0.416 ± 0.0068
AGTACTCC | -0.28 ± 0.033
ATGTTATA | -0.0814 ± 0.076
AGACGCTG | -0.078 ± 0.052
CACGGTCG | 0.0491 ± 0.014

Sequence | PBM E-score of 8-mer
ACTTGCGG | -0.0023 ± 0.035
GGGTGATA | 0.368 ± 0.0085
CTAGTAGA | -0.0181 ± 0.012
ACCTCACC | 0.261 ± 0.028
GACACTTA | 0.3962 ± 0.0036
ATATCACC | 0.364 ± 0.013
AGGTGAGA | 0.486 ± 0.0024
ACTTGTGG | 0.196 ± 0.014
CCCCTTCG | -0.126 ± 0.029
CTAGTGCA | 0.173 ± 0.0046
ATCACCAC | 0.15 ± 0.0054
ATCAAGCC | -0.0171 ± 0.049
ACATATCC | -0.0724 ± 0.065
TATGGTGA | 0.074 ± 0.043
CACTTCCG | 0.37 ± 0.013
CACTTGTC | 0.402 ± 0.0079
AGCTGTGG | 0.0136 ± 0.075
CTGCTCAA | -0.0839 ± 0.036
TACTAGTA | -0.163 ± 0.035
CGTGAGAA | 0.349 ± 0.039
ACGTGTAG | 0.118 ± 0.015
ATTCACAG | 0.355 ± 0.0076
AGAGGTTC | -0.124 ± 0.022
ATAGCACA | 0.174 ± 0.035
ACGTGTAA | 0.31 ± 0.0077

Sequence | PBM E-score of 8-mer
ATTAGGTA | -0.131 ± 0.0089
ACGGAAAT | -0.189 ± 0.071
ATTGTCGG | 0.0329 ± 0.01
ATACTTGG | -0.174 ± 0.046
TAACACTA | 0.382 ± 0.0057
GTGTCAGA | 0.3931 ± 0.00061
AGTGCGAT | 0.427 ± 0.0052
AAGCGTGT | 0.235 ± 0.017
CGCTTTGC | -0.129 ± 0.036
CGCGAACA | 0.328 ± 0.007
AGCGTGAT | 0.207 ± 0.025
GAGGTGTA | 0.44018 ± 0.00028
GATCGCAC | 0.42 ± 0.018
CCTGTTGA | 0.091 ± 0.045
GTGCTAAA | 0.435 ± 0.007
AGAGTGTC | 0.385 ± 0.0076
ACTGTTAG | 0.217 ± 0.017
ACACGTTA | 0.3709 ± 0.0015
ACTGGCAC | 0.264 ± 0.015
AGGCGACC | -0.13 ± 0.17
CACCTCGC | 0.458 ± 0.0073
TAACAAGA | 0.0263 ± 0.085
